ALOX15 inhib: qHTS Assay for Inhibitors of 15-hLO (15-human lipoxygenase); purified 15hLO-1, xylenol orange hydroperoxide absorbance; Potency, µM (titrated, usually from 57.1 µM), for inactives: at the top dose activity change, negative = inhibition, hits mostly inhibitors; 1.4% of 74,000 active; AID 887, 2007; also: nearly all actives have a fitted effect of over 55% in size
Target sequence (P16050 whole entry, looked up): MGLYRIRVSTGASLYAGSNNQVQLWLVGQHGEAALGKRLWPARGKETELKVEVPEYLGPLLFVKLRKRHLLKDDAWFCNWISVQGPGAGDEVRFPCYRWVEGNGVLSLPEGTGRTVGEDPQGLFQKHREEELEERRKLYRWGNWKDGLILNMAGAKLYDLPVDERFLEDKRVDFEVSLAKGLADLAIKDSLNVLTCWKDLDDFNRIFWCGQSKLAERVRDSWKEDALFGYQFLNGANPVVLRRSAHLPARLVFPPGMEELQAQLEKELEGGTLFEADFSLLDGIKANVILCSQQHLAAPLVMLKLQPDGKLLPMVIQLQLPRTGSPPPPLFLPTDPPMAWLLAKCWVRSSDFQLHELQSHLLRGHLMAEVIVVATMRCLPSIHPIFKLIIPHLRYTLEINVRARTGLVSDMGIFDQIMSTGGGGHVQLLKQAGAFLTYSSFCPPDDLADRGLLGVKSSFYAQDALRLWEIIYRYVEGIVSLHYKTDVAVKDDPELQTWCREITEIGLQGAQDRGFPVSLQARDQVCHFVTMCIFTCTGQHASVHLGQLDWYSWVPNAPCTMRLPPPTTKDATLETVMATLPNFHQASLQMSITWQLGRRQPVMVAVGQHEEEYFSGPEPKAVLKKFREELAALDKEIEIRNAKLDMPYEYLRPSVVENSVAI
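Readout: Fe(III)-xylenol orange absorbance, 573-to-405 nm ratio as reaction progress. Enzyme 40 nM purified human 15hLO-1, substrate 50 uM arachidonic acid, 6 min RT after 15 min compound preincubation; Hepes pH 7.5 buffer with Triton X-100.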
ERK AVP inh: qHTS Assay for Inhibitors of the ERK Signaling Pathway using a Homogeneous Screening Assay; HEK293-V1b, vasopressin-stimulated pERK AlphaScreen; 0.99% of 72,000 active; AID 995, 2007; Potency, µM (series often up to 57.5 µM), inactives show top-dose activity, negative = inhibition, actives largely listed as inhibitors; also: nearly all actives have a fitted effect of over 55% in size
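V1b-HEK293 cells; cpd 30 min 37C; 25 nM vasopressin 5 min; lyse 10 min; AlphaScreen beads 5 hr RT. Normalized to DMSO basal and 25 nM vasopressin; AC50 by Hill fit.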
Bst PK mod: Pyruvate Kinase | purified pyruvate kinase, luminescence ATP production; ribose 5-phosphate activator present at AC10 | Potency, µM | 1.2% of 51,000 active; in the data active = potency below about 11 µM; inconclusive = mostly about 12 µM to 25 µM;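 the screen sought inhibitors and activators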;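 also: scaled between full activation by ribose 5 phosphate and full inhibition by luteolin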
FLuc inh: qHTS Assay for Inhibitors of Firefly Luciferase | Potency, µM (top dose mostly 57.1 µM), for inactives: at the top dose activity change, negative = inhibition, most hits filed as inhibitors | purified firefly luciferase, luminescence, 8 min | AID 411, 2009 | Luciferin 4-monooxygenase (Photinus pyralis), P08659 | 2.2% of 72,000 active; also: nearly all actives have a fitted effect of over 40% in size
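qHTS concentration-response profiling: light output of P. pyralis luciferase with luciferin and 10 uM ATP, imidazole buffer pH 7.2. Read by luminescence after 8-min room-temperature incubation.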
Tau filament bind: qHTS Assay for Tau Filament Binding; recombinant tau filaments, thioflavin S fluorescence, 15 h; filaments grown with octadecylsulfate alongside compound; Potency, µM (titrated, usually from 57.1 µM), for inactives: at the highest dose activity change, negative = inhibition; 2% of 71,000 active; Microtubule-associated protein tau (Homo sapiens), P10636;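 also: actives lower thioflavin S fluorescence by blocking filaments or displacing dye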
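Quantitative HTS: thioflavine S signal from ODS-induced tau filaments, excited at 450 nm, emission 510 nm. Conditions: 1 uM tau, 30 uM ODS, 15 h at 37 C, pH 7.4.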
Hsp90 Hop PPI: qHTS Assay for Disrupters of an Hsp90 Co-Chaperone Interaction. Hsp90 C-terminal peptide / TPR2A (Hop) interaction, human. AlphaScreen TPR2A-His6 binding biotin-Hsp90 C-terminal peptide. Potency, µM (series often up to 57 µM), inactives show top-dose activity change, negative = inhibition. 0.44% of 71,000 active; active = well fitted curve in either direction with a large enough effect; inconclusive = small, poorly fitted or top-dose-only effect, or another doubt
Starred values were filed as active, the others as inactive; i = inactive; ? = inconclusive; . = not tested or not shown; [ ] = remark or other dose. Shown are actives, neighbours in structure and some others; about 6.1% of the full set was active somewhere. Unless noted, calls follow the shape of the dose curve; as a rule, active = well fitted curve in the direction sought with a large enough effect; inconclusive = small, poorly fitted or top-dose-only effect, or another doubt; inactive = no such curve, though single readings can be large; an effect the other way counts as inactive or inconclusive. Unless noted, % is scaled to controls: 0 for no effect and ±100 for the full control effect; potency is read from the fitted curve at half-maximal effect.

SMILES | ALOX15 inhib | ERK AVP inh | Bst PK mod | FLuc inh | Tau filament bind | Hsp90 Hop PPI
Fc1ccc(Nc2ccnc(-c3ccoc3)n2)cc1 | ? | 31.6µM* | . | 0.7%[2.29 µM] | 12.6µM* | -22.6%
O=C(c1cnc(N2CCN(c3ncccn3)CC2)c2ccccc12)N1CCN(c2ncccn2)CC1 | -0.8% | 8.7% | >57 | 3.6% | 2.4% | ?
Cn1c(/N=C/c2ccc3c(c2)OCO3)nc2ccccc21 | -6.7% | 10.7% | . | 2.51µM* | -10.2% | -3.6%
Cc1csc(-c2coc3cc(O)cc(C)c3c2=O)n1 | 15.8µM* | -28.5% | . | ? | 10.1% | -3.2%
Cc1cnc(CNc2ncnc3ccc(-c4c(C)noc4C)cc23)cn1 | 10.1% | -1.2% | . | 0.1%[2.29 µM] | 0.3% | -3.2%
Cc1cccc(NC(=O)c2cnc3ccccn3c2=O)c1 | 6.9% | . | . | -0.1% | -6.9% | -0.1%
CCNc1ncc2ncc(=O)n(C3CC3)c2n1 | 5.1% | -12.0% | . | 0.8%[11.4 µM] | 5.7% | ?
CC(=O)NC12CC3CC(C1)CC(C(=O)OCC(=O)Nc1ncc(Cl)c(C)c1Cl)(C3)C2 | -8.1% | -0.8% | >57 | 2.2% | -21.7% | -4.4%
Cc1cccc(CN(C)CCc2ccccn2)c1 | -7.1%[11.4 µM] | -15.7% | . | -2.2% | 24.1%[11.4 µM] | -5.1%[11 µM]
O=C1c2ccccc2S(=O)(=O)N1CC1CC(c2ccccc2)=NO1 (stereo not given) | 2.9% | 5.1% | . | ? | -6.3% | -4.4%
CC(=O)c1c(C)[nH]c(C(=O)Nc2ccc3c(c2)OCCO3)c1C | -5.0% | 12.9% | i | 12.6µM* | -9.5% | -2.7%
Nn1c(Nc2ccccc2)nc2sc3c(c2c1=O)CCC3 | -26.9% | ? | . | 20µM* | 50.6% | -8.9%
Nc1ccccc1C(=O)C[C@@H](N)C(=O)O | . | . | . | 0.5%[11.4 µM] | 39.8µM* | ?
O=C(c1cc(C(F)(F)F)cc(C(F)(F)F)c1)N1CCC[C@@]2(CCN(Cc3ccncc3)C2)C1 | 1.1% | 14.0% | . | 0.0%[11.4 µM] | -12.1% | -3.4%
O=C(c1cc2nc(-c3ccco3)cc(C(F)(F)F)n2n1)N1CCN(c2ccc(F)cc2)CC1 | ? | -29.5% | . | 1.3% | 12.6µM* | -16.4%
O=C(COC(=O)COc1ccc(Nc2ccccc2)cc1)NCc1ccco1 | ? | 30.8% | >57 | -6.2% | -28.5% | -16.4%
COc1ccc(-n2c(=O)cnc3cnc(OC)nc32)cc1 | -2.5% | -11.1% | . | 2.0%[11.4 µM] | -8.2% | -1.3%
O=C(O)c1ccccc1NS(=O)(=O)c1ccccc1F | -9.9% | . | . | . | . | .
COC1C(O)C(CO)OC1n1cnc2c(=O)[nH]c(N)nc21 (stereo not given) | 13.7% | 7.8% | . | . | . | .
CN(CCc1ccccn1)c1ccc2c(c1)C(=O)c1ccccc1-2 | 1.8%[11.4 µM] | -12.8%[11.5 µM] | . | -24.1%[11.4 µM] | 3.98µM* | ?
COc1ccccc1CNc1cc(-c2ccccc2OC)ncn1 | -18.0% | 7.94µM* | . | 0.8%[2.29 µM] | 419.9% | 7.0%
CCOc1ccc2[nH]c(=O)c(CN(Cc3ccco3)Cc3nnnn3Cc3ccccc3)cc2c1 | -3.5% | -20.3% | >57 | -1.1% | 24.5% | -1.8%
COCCn1c(=O)c(-c2cccs2)nc2cnc(OC)nc21 | -8.5% | -20.9% | . | 1.1%[11.4 µM] | 34.3% | -1.2%
C[C@H]1COC(=O)[C@H]2CCCN2C(=O)[C@@H](C)COC(=O)[C@H](Cc2ccccc2)NC1=O | 0.4%[11.4 µM] | 1.5%[11.5 µM] | . | 0.1%[11.4 µM] | . | .
O=C1CS/C(=N\C(=O)N2c3ccccc3Sc3ccccc32)N1 | ? | 4.5% | . | -2.8% | 3.16µM* | -12.8%[11 µM]

High-throughput results deposited in PubChem BioAssay by National Center for Advancing Translational Sciences (NCATS).
